Records with an inconclusive call do not appear. Activity calls are given as the source filed them. Unless noted, calls come from the whole dose curve; as a rule, active = well fitted curve in the direction sought with a large enough effect; inconclusive = small, poorly fitted or top-dose-only effect, or another doubt; inactive = no such curve, though single readings can be large; an effect the other way counts as inactive or inconclusive.

The values that follow come from PubChem BioAssay (NCATS).

Assay [1] has as its target D(1A) dopamine receptor (Homo sapiens) (UniProt P21728). As to the kind of experiment: HTS Assay for Allosteric Agonists of the Human D1 Dopamine Receptor: Primary Screen for Agonists (AID 488981). Note: 0% is about no effect. An outline of the steps:
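Calcium flux in an inducible, force-coupled HEK293 Trex D1 line (overnight at 30 C): agonist mode is the 180 s kinetic read after compound; potentiator mode is the following 180 s read after dopamine at EC20.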

For assay [2] the target is unchanged. The assay is described as follows: HTS Assay for Allosteric Agonists of the Human D1 Dopamine Receptor: Primary Screen for Antagonists (AID 488983).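 Note: calcium flux response to an EC80 dopamine challenge measured with no-wash dye; % is set by controls: 0 for no effect and ±100 for the full control effect; nearly all actives have a fitted effect of over 65% in size.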 An outline of the steps:
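Tetracycline-induced HEK293 T-REx cells expressing force-coupled D1 were plated overnight at 30 C, dye-loaded for calcium, and read kinetically. Compounds were pinned in, then an EC80 dopamine challenge followed after 180 s to reveal antagonism.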

The nature of assay [3]: Validation screen for small molecules that induce genotoxicity in human embryonic kidney (HEK293T) cells expressing luciferase-tagged ELG1 (AID 493106). Note: potency is the fitted concentration of half-maximal effect. An outline of the steps: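 HEK293T cells expressing luciferase-tagged ELG1 were exposed to compound or DMSO vehicle for 16 hr at 37 °C, 5% CO2. Genotoxic stress raises ELG1 levels, so increased luciferase signal after ONE-Glo addition and 30 min at room temperature marks hits.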

In assay [4] the target is ATPase family AAA domain-containing protein 5 (Homo sapiens) (UniProt Q96QE3). The assay is described as follows: Validation screen for small molecules that inhibit ELG1-dependent DNA repair in human embryonic kidney (HEK293T) cells expressing luciferase-tagged ELG1 (AID 493107).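 Note: cells co-treated with the DNA-damaging agent 5-fluorouridine alongside compound; series mostly up to about 46 µM; % is set by controls: 0 for no effect and ±100 for the full control effect; inhibitors lower the ELG1-luciferase luminescence signal; nearly all actives have a fitted effect of over 70% in size.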 An outline of the steps:
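HEK293T cells expressing luciferase-tagged ELG1 were co-treated with 5-fluorouridine and compound or DMSO for 16 hr at 37 °C, 5% CO2. Luciferase activity was then read with ONE-Glo after 30 min at room temperature; suppressed signal indicates blocked ELG1 function.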

Assay [5] concerns the target Thyrotropin-releasing hormone receptor (Homo sapiens) (UniProt P34981). As to the kind of experiment: qHTS for Small Molecule Agonists and Allosteric Enhancers of Human TRH Receptor: Validation Screen for Agonists (AID 493127;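 active = calcium activation more than 3 SD above the typical response in the agonist read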;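 note: intracellular calcium rise by fluo-8 fluorescence before TRH EC20 addition; 0% is about no effect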). Conditions: TRH receptor agonist cell assay; at 2 µM; stronger effect = higher value. An outline of the steps: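 TRHR-expressing cells were plated overnight in serum-containing medium, then loaded with fluo-8 calcium dye at room temperature for 30 min–1.5 h. After a 10 s baseline, compound was pin-transferred and calcium fluorescence (ex 480/em 530) read kinetically for agonist response.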

Assay [6] can be described thus: Nrf2 qHTS screen for inhibitors: Validation (AID 493153; active = well fitted inhibition curve with a large enough effect in the main read-out, with a control signal flat, not every such curve was filed as active). Conditions: viability change: measured here: cytotoxicity max response. An outline of the steps: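 A549 cells carrying an ARE-driven firefly luciferase reporter, in 5% FBS OPTI-MEM, were treated with compounds in concentration-response for 18-24 h at 37°C. Viability was read by CellTiter-Fluor fluorescence, then Nrf2 activity by luciferase luminescence.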
For orientation: In qHTS, concentration-response curves come from the screen itself.

A short description of assay [7]: qHTS for Inhibitors of Cell Surface uPA Generation: Validation Assay (AID 493164).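 Note: RAW 264.7 macrophage cells exposed to compound for 18 h; 0% is about no effect.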 An outline of the steps: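 RAW 264.7, 4000 cells/well, o/n plating; cpd 7-pt 1:5 dilution 2.45 nM–38.3 uM final; 18 h, 37 C/5% CO2; ATP-Lite, 5 s luminescence exposure.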
For assay [8], the target named is Galactokinase (Homo sapiens) (UniProt P51570). The assay is described as follows: qHTS Validation Assay for Inhibitors of Human Galactokinase (GALK) (AID 493189). Note: 0% is about no effect. An outline of the steps: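 GALK (5 nM) with 35 uM ATP and 100 uM galactose in HEPES pH8.0, MgCl2, NaCl, DTT, BSA; 1 h at room temperature. Residual ATP read by Kinase-Glo Plus luminescence after 10 min.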

Assay [9] has as its target Peptidyl-prolyl cis-trans isomerase NIMA-interacting 1 (Homo sapiens) (UniProt Q13526). The assay is described as follows: qHTS Validation Assay to Find Inhibitors of Pin1 (AID 504536; active = well fitted inhibition curve with a large enough effect in the polarisation, with a control signal flat, not every such curve was filed as active; the % refers to the polarisation;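 note: 0% = full Pin1 enzyme wells and -100% = no-enzyme wells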). An outline of the steps: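 Fluorescence polarization competition: compounds (titration) displace HiFluor-488-labeled Pin1-1b peptide from Pin1 (0.3 uM final) in pH 7.5 HEPES buffer with DTT, 10 min at room temperature; %Activity normalized to no-enzyme wells, curves fitted.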

Assay [10] addresses Phosphoglycerate kinase, glycosomal (Trypanosoma brucei brucei) (UniProt P07378). The assay is described as follows: qHTS Validation Assay to Find Inhibitors of Phosphoglycerate Kinase (AID 504547).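 Note: control wells lack PGK and mark full inhibition.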 An outline of the steps:
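Inhibition of the enzyme is judged by a Kinase-Glo Plus luminescent signal following a one-hour incubation at room temperature. Because 1,3-BPG is unstable, it is made in situ by GAPDH at 100nM final; no-PGK wells define the baseline.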

Assay [11] has as its target phosphoglycerate mutase (Leishmania major) (UniProt Q4Q090). The assay is described as follows: qHTS Validation Assay to Find Inhibitors of Phosphoglycerate Mutase (AID 504548). Note: series mostly up to about 58 µM; % is set by controls: 0 for no effect and ±100 for the full control effect. An outline of the steps: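 Lm PGAM 1.25nM final; 100 mM TEA pH 7.6, 5 mM MgCl2, 0.01% Tween-20; 45 min RT; Kinase-GloPlus, 10 min; end-point luminescence. Enzyme-free wells as negative controls.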

In assay [12] the target is Voltage-gated inwardly rectifying potassium channel KCNH2 (Homo sapiens) (UniProt Q12809). The assay is described as follows: qHTS Assay for Small Molecule Inhibitors of the Human hERG Channel Activity (AID 588834).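 Note: top concentration of the series differs between compounds; % is set by controls: 0 for no effect and ±100 for the full control effect; lower thallium flux fluorescence means stronger hERG block; nearly all actives have a fitted effect of over 50% in size.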 An outline of the steps: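 U2OS cells transduced with hERG via BacMam (MOI ~100), plated 2000/well, loaded with FluxOR thallium dye, compound ~10 min, then stimulation buffer; fluorescence decrease read kinetically; AC50 from Hill fits.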

The target of assay [13] is Glutaminase kidney isoform, mitochondrial (Homo sapiens) (UniProt O94925). The assay is described as follows: qHTS for Inhibitors of Glutaminase (GLS): LOPAC Validation (AID 624146). Note: potency is the fitted concentration of half-maximal effect; nearly all actives have a fitted effect of over 60% in size. An outline of the steps: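 Human kidney-isoform GLS in 45 mM KH2PO4 pH 8.2, 0.02% Tween-20, with compound, started with 1mM L-Glutamine (added stock). Glutamate oxidase/HRP/Amplex red coupled fluorescence read at start and after 30 min at RT.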

The nature of assay [14]: qHTS of Trypanosoma Brucei Inhibitors: LOPAC Validation (AID 624147). Note: 0% is about no effect. An outline of the steps: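 ADP (130 uM final) triggers the TbPYK reaction after compound addition; incubation is 45 min at room temperature. Kinase-Glo Plus is then added and luminescence imaged. Normalized data are fitted to concentration-effect curves.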
Assay [15] addresses Glucagon-like peptide 1 receptor (Homo sapiens) (UniProt P43220). As to the kind of experiment: qHTS of GLP-1 Receptor Agonists: LOPAC Validation (AID 624148).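 Note: luminescence from a luciferase reporter switched on by cAMP; 0% is about no effect; higher luminescence signal means agonism.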 An outline of the steps:
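Agonism scored as increased luciferase luminescence driven by cAMP in HEK293 clones carrying GLP-1R. Cells settled 12 hours, received compound for 4-6 hr at 37 deg C, 5% CO2, and were read after 12 min detection reagent at RT.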

Assay [16] can be described thus: qHTS of Nrf2 Activators: LOPAC Validation (AID 624149). Note: 0% is about no effect. An outline of the steps: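 AREc32 cells carrying an ARE-driven firefly luciferase were grown overnight in OPTI-MEM with 5% FBS, then exposed to compounds for 24 hr at 37 deg C. Luciferase signal was read after 30 min with Steady-Glo at RT.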
The nature of assay [17]: HTS Assay for Allosteric Antagonists of the Human D2 Dopamine Receptor: Hit Validation in HTRF (AID 624455).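 Note: stable D1 dopamine receptor cell line scored for blocking the D1 response; % is set by controls: 0 for no effect and ±100 for the full control effect.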 An outline of the steps: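 Hits were examined in an HTRF assay using cells stably expressing the D1 dopamine receptor, scoring inhibition of the D1-mediated response. The preceding primary screen tracked calcium flux after an EC80 dopamine addition in force-coupled, inducible Hek293 Trex D2 cells.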

Assay [18] deals with Arylsulfatase A (Homo sapiens) (UniProt P15289). The assay is described as follows: qHTS screen for enhancers of Arylsulfatase A (ASA1): LOPAC Validation Assay (AID 720538). Note: 0% is about no effect. An outline of the steps: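 SV40-transformed skin fibroblasts from an MLD patient (ASA-I179S) were treated with compounds for 48h at 37 degree C, then lysed with 0.5mM pNCS final substrate for 14h at room temperature; NaOH stop, fluorescence read (Ex=525 nm; Em=598 nm).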
Sequence of Arylsulfatase A (Homo sapiens) (P15289 whole entry, looked up): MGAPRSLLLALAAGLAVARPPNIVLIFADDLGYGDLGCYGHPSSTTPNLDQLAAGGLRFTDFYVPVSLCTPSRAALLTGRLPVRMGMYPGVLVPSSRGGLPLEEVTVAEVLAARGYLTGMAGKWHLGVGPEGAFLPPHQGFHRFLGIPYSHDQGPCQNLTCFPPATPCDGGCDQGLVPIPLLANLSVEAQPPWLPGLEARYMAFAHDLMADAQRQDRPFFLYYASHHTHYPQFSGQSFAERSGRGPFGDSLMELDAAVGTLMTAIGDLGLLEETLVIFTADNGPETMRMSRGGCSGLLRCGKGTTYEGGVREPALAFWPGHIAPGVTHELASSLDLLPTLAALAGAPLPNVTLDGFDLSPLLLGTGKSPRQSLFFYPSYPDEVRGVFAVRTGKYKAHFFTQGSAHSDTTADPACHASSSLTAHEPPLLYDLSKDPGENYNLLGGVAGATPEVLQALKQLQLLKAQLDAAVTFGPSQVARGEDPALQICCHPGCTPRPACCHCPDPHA

Sequence of D(1A) dopamine receptor (Homo sapiens) (P21728 whole entry, looked up): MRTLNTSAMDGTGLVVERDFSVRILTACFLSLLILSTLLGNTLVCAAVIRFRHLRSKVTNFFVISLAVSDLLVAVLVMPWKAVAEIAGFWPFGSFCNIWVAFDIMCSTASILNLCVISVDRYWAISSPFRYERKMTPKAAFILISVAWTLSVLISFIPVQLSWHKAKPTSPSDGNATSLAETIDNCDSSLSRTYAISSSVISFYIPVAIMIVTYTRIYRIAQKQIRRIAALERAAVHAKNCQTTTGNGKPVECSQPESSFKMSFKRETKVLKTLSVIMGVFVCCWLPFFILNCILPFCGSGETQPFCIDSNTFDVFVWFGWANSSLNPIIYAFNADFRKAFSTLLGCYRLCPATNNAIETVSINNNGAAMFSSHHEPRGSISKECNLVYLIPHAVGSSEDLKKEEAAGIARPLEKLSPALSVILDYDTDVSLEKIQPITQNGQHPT
Sequence of Phosphoglycerate kinase, glycosomal (Trypanosoma brucei brucei) (P07378 whole entry, looked up): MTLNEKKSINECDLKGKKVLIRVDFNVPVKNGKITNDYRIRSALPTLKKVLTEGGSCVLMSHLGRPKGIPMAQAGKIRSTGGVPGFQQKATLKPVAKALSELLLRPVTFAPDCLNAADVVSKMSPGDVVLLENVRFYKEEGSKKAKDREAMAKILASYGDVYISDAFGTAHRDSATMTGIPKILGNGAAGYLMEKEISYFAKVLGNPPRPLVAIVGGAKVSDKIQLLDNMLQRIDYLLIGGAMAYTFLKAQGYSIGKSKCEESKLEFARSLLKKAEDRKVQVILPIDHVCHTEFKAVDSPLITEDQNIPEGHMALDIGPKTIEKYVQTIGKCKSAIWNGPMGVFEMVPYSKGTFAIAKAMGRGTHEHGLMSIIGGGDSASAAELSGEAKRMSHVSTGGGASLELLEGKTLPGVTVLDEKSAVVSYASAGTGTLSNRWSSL
Sequence of Peptidyl-prolyl cis-trans isomerase NIMA-interacting 1 (Homo sapiens) (Q13526 whole entry, looked up): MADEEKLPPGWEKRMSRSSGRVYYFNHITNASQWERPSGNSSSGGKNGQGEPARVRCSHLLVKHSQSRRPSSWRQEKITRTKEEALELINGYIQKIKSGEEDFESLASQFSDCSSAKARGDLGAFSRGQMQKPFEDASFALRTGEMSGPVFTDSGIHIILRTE
Sequence of phosphoglycerate mutase (Leishmania major) (Q4Q090 1-553): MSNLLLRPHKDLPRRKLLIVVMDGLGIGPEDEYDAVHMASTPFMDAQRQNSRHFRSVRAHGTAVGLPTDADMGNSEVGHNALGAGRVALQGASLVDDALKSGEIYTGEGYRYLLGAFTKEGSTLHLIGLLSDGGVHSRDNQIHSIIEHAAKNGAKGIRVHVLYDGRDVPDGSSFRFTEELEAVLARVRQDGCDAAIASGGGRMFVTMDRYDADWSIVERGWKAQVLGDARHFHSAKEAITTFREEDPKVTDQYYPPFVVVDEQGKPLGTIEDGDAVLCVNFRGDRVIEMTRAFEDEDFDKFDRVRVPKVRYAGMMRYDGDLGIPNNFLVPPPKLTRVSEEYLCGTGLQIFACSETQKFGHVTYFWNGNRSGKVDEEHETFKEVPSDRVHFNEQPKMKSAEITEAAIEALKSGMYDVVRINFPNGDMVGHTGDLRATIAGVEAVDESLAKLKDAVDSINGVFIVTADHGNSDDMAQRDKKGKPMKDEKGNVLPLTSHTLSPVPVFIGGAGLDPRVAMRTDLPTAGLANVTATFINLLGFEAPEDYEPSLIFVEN
Sequence of Glutaminase kidney isoform, mitochondrial (Homo sapiens) (O94925 whole entry, looked up, canonical isoform): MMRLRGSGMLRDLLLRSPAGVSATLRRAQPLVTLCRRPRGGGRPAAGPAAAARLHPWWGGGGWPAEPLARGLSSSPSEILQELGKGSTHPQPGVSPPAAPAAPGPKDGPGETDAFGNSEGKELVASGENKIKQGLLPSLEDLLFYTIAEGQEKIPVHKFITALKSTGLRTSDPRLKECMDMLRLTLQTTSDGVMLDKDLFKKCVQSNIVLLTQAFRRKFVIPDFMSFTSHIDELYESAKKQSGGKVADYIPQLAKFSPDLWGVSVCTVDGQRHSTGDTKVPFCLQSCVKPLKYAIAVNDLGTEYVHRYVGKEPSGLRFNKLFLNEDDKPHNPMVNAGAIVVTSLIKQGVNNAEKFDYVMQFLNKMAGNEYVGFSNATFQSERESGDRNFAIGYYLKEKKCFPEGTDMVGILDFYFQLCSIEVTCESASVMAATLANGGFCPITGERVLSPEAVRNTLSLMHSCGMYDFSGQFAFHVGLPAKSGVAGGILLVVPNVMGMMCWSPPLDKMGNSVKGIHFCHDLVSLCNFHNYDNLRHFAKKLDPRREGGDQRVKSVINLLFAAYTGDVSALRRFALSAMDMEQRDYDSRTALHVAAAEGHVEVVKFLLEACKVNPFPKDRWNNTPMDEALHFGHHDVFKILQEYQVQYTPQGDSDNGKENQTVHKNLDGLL
Sequence of Thyrotropin-releasing hormone receptor (Homo sapiens) (P34981 whole entry, looked up): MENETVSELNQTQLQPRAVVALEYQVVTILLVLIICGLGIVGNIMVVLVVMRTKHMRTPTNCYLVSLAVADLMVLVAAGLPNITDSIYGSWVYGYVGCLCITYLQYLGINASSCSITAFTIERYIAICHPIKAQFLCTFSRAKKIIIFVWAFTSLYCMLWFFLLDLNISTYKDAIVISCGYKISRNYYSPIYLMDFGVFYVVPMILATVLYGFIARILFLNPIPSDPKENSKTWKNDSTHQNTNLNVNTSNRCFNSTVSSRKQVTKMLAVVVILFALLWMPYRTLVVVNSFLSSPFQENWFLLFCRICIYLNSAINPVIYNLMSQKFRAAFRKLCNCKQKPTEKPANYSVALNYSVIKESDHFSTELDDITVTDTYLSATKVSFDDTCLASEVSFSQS
Sequence of ATPase family AAA domain-containing protein 5 (Homo sapiens) (Q96QE3 whole entry, looked up, the tested form may be a part): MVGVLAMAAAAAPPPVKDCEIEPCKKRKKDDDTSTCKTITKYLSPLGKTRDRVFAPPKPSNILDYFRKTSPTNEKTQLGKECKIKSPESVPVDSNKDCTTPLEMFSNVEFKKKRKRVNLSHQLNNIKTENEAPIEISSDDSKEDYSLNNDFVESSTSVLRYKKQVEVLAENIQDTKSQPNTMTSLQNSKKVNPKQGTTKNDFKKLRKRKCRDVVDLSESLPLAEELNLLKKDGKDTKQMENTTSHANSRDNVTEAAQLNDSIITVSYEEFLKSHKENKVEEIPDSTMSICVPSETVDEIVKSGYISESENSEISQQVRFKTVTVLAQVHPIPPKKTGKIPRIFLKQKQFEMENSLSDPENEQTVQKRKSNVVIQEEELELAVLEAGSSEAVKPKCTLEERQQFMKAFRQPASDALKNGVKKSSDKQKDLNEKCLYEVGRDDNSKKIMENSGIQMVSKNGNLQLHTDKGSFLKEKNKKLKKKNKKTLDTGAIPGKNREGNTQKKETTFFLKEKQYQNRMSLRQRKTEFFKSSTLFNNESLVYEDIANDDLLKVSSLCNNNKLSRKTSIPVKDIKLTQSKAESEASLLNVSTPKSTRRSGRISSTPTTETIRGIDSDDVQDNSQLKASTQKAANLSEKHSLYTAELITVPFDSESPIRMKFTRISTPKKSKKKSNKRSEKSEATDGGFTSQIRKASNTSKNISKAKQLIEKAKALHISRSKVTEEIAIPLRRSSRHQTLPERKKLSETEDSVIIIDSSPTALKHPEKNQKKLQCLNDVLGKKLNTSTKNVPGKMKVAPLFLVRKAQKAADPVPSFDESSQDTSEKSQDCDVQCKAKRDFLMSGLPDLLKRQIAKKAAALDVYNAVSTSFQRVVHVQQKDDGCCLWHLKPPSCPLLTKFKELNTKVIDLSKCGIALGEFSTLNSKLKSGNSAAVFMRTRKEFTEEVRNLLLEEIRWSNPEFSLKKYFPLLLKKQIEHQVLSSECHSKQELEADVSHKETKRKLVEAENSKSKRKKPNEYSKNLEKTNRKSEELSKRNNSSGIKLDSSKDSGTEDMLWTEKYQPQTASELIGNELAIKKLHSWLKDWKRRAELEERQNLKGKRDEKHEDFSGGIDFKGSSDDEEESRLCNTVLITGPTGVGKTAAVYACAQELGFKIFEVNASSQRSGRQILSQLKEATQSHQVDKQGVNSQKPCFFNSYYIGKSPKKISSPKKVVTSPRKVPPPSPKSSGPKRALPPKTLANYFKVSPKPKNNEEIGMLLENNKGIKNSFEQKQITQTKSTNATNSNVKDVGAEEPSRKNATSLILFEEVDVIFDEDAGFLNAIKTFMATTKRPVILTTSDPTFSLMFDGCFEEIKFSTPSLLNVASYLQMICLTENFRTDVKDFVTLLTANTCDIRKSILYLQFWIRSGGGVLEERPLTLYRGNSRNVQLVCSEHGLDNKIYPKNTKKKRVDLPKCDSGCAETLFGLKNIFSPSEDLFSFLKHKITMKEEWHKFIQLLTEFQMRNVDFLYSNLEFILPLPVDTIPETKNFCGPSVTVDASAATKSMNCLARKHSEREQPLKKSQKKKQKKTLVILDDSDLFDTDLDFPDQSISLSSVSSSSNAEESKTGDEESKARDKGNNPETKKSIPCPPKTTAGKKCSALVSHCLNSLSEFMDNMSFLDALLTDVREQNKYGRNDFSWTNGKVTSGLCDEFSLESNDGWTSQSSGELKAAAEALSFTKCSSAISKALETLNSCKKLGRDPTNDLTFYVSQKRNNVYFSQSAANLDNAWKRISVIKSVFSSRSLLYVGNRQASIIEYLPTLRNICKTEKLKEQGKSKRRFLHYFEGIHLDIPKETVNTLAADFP

With `S=C(Nc1ccccc1)Nc1nccs1`, the result in [1], in [2], in assay [6], in [7], in [8] and in assay [11] was inactive. The call in [14], in assay [15], in assay [16] and in [17] was inactive. Also, the results for the Potency in assay [3] and in [13] were 20.6 µM (active) and 11.2 µM (active), respectively. For the same compound, the Potency entry in assay [4], in assay [9], in [10], in assay [12] and in assay [18] was “inactive” in each case. Also, the activation in assay [5] is 1.31% (inactive). Moreover, in assay [6], the viability change is -0.228%.
